Sfp PPTase inh: inhibitors of Bacillus subtilis Sfp phosphopantetheinyl transferase. Biochemical Sfp PPTase activity, qHTS. Potency, µM, actives largely listed as inhibitors. 3.5% of 310,000 active. AID 1490;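 further: the enzyme is Sfp with the accession as filed and its product quenches rhodamine fluorescence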
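Fluorescence-quenching assay: 15 nM Sfp-PPTase preincubated 15 min at room temperature with compound, then 5 uM rhodamine-CoA and 12.5 uM BHQ-2-labelled YbbR peptide added. Fluorescence (ex 525/em 598 nm) read at start and after 30 min; difference gives rate.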
Gal4-VP16 FLuc: Gal4-VP16 reporter inhibition counter-screen; 3.5% of 310,000 active; Potency, µM (doses to about 53.6 µM), hits mostly inhibitors; Drosophila S2 Gal4-VP16 UAS-luciferase, luminescence, 20 h;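 further: Gal4-VP16 expression switched on by copper sulfate through the metallothionein promoter; nearly all actives have a fitted effect of over 50% in size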
RORg inh: ROR gamma (mouse) transcription inhibition; P51450; 5.4% of 310,000 active; Drosophila S2 Gal4-RORgamma UAS-luciferase reporter, 20 h; Potency, µM (top dose mostly 53.6 µM), hits mostly inhibitors; further: nearly all actives have a fitted effect of over 60% in size
Target sequence (P51450 whole entry, looked up, the tested form may be a part): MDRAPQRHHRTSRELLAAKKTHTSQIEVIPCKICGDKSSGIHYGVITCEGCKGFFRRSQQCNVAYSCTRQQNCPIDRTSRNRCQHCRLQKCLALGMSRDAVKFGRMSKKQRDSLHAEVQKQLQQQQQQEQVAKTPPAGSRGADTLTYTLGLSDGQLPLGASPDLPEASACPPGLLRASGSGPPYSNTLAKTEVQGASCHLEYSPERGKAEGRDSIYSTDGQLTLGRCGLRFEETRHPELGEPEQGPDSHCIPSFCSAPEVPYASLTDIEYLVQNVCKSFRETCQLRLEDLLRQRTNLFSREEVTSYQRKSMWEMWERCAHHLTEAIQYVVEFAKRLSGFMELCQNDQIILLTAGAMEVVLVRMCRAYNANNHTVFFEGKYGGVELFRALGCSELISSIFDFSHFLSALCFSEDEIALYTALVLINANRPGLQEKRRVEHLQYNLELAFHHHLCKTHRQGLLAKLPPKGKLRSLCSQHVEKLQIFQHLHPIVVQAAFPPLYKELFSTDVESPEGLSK
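Luminescence from a UAS-regulated Photinus luciferase reporter in stably transfected Drosophila Schneider cells is measured; decreased signal marks ROR gamma inhibition. Fusion expression is induced by 700 uM copper sulfate for 20 hr.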
PINK1 expr mod: PINK1 expression modulation; PINK1 immunofluorescence, high-content cytometry, 24 h; Potency, µM (doses to about 76.6 µM), usual class: activators; 0.2% of 410,000 active; AID 624263; active means well fitted activation curve with a large enough effect; inconclusive means small, poorly fitted or top-dose-only effect; cell line not stated here; further: nearly all actives have a fitted effect of over 65% in size
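PINK1 protein, normally rapidly degraded, was detected by immunofluorescence after 24 hour compound treatment of a stable cell line. Titration data (5 concentrations) came from laser-scanning cytometry, with CCCP-treated wells as controls.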
ClpP mod: qHTS Assay for Activators of ClpP; ATP-dependent Clp protease proteolytic subunit (Bacillus subtilis (strain 168)), P80244; purified B. subtilis ClpP, FRET peptide cleavage, 20 min; Potency, µM (titrated, usually from 57.5 µM); 1.9% of 340,000 active; AID 651965, 2013; active means well fitted falling curve with a large enough effect; inconclusive means small, poorly fitted or top-dose-only effect; inactive means no such curve, though single readings can be large or run the other way; further: the source files actives as falling curves though it sought activators and does not explain the sign; nearly all actives have a fitted effect of over 65% in size
Target sequence (P80244 whole entry, looked up): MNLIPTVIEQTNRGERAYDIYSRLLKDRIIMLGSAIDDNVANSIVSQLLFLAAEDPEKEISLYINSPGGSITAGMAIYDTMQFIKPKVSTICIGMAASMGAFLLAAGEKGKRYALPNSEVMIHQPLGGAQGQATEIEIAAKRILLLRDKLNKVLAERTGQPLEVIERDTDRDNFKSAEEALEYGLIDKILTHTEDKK
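Purified B. subtilis ClpP, 10 microg/mL final in Tris/HCl pH8 with KCl, BSA, glycerol and Tween-20, cleaved an Abz/nitrotyrosine-quenched decapeptide. Fluorescence (ex 320, em 430) was read at 0 and 20 min at room temperature. Delta was normalized to 5.8 microM ADEP and DMSO/no-enzyme controls.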
Epigenetic derep: epigenetic control regulation, reporter derepression | Potency, µM (top dose mostly 53.9 µM), most hits filed as activators | AID 1865 | murine LDR cells, GFP reporter derepression, 30 h | 0.2% of 280,000 active; further: nearly all actives have a fitted effect of over 60% in size
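Reporter derepression read as number of fluorescent GFP-positive objects, 20-120 um in size, counted by laser-scanning cytometer. Mouse LDR line with an epigenetically silenced CMV-GFP locus; compound incubation 30 h, 37 C.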
Hits are given with their value; . = inactive; ? = inconclusive; / = no result given; ! = not active in a repeat; [ ] = remark or other dose. Compounds with a hit are over-represented: about 8.1% of the library has one in this group of screens. Unless noted, the call rests on the fitted dose curve; in most records, active means well fitted curve in the direction sought with a large enough effect; inconclusive means small, poorly fitted or top-dose-only effect, or another doubt; inactive means no such curve, though single readings can be large; an effect the other way counts as inactive or inconclusive.

SMILES	Sfp PPTase inh	Gal4-VP16 FLuc	RORg inh	PINK1 expr mod	ClpP mod	Epigenetic derep
COc1ccc(C2Nc3ccccc3C(=O)N2c2cccc3ccccc23)cc1COc1c(C)cccc1C (stereo unspecified)	/	/	/	.	.	/
CN1CCN(c2ccc(-c3nc(-c4ccccc4)no3)cc2[N+](=O)[O-])CC1	/	/	/	.	.	.
CC(=O)Nc1sc(N/N=C/c2ccc(O)cc2)nc1-c1ccc(C)cc1	.	.	.	.	.	.
COc1ccc(C2=Nc3cccc4cccc(c34)N2)cc1	.	.	.	.	.	.
Cc1ccc(-n2nc(C)c3c(C)cc(=O)n(CC(=O)NC(C)C)c32)cc1	/	/	/	.	.	.
O=C(NNC(=O)c1ccc([N+](=O)[O-])o1)c1ccccc1	.	18µM	11µM	.	.	.
CCC(=O)OCc1cnc(C)c2oc(=O)c(C(=O)Nc3ccc(CC)cc3)cc12	/	/	/	.	.	.
O=c1c2sc(-c3ccccc3)cc2nc2n1CCC2	.	?	2.51µM	.	22.4µM	.
CN1CCN(C(=S)c2cn(Cc3ccc(Br)cc3)c3ccccc23)CC1	.	.	25µM	.	.	.
Cc1cc(C)cc(OCC(=O)Nc2nc(-c3cccnc3)cs2)c1	45µM	?	?	.	.	/
CCCCCC(=O)Nc1c(-c2cccs2)c(=O)c2ccccc2n1C	.	.	.	.	.	.
COc1ccc(/C=C2\SC(=N)N(c3nccs3)C2=O)cc1OC	.	?	0.126µM	.	/	?
Cc1ccc(NC(=O)CN2C(=O)C(c3ccccc3)=NC23CCCCC3)cc1C	/	/	/	.	.	.
O=C(/C=C/c1ccc(Cl)c(Cl)c1)NC1=NCCS1	.	?	7.94µM	.	/	.
Cc1cc(Cl)n2ncc(-c3ccccc3)c2n1	.	?	16µM	.	.	.
Cn1c(=O)c(=O)n(C)c2cc(C(=O)NCc3ccccc3Cl)ccc21	/	/	/	.	.	.
Cc1n[nH]c(=S)n1/N=C/c1ccc(-c2ccc(Cl)cc2)o1	/	/	/	?	.	/
CCCCC1=CC2=C(c3ccco3)C(=O)C(C)(OC(=O)c3ccc(OC)cc3)C(=O)C2=CN1Cc1ccccc1 (stereo unspecified)	45µM!	.	.	.	.	18µM
O=C(O)c1ccc(N/N=C/c2ccc(OC(=O)c3cccc(Cl)c3)cc2)cc1	39.8µM	0.355µM	?	.	.	.
CCOc1ccccc1NC(=O)Cn1c(=O)n(Cc2ccccc2)c(=O)c2c(C)c(C)sc21	/	/	/	.	.	.
O=C(CSc1nc2ccccc2s1)N/N=C/c1cc([N+](=O)[O-])ccc1O	.	?	5µM	.	/	.
O=C(O)CC1S/C(=N/N=C/c2ccc(-c3ccccc3[N+](=O)[O-])o2)NC1=O (stereo unspecified)	22µM	.	.	.	.	.
C=CCn1c(=O)c2ccc(C(=O)NCc3ccccc3)cc2n(Cc2cccc(Cl)c2)c1=O	?	?	.	.	28µM	.
CS(=O)(=O)N1CCC(N2CCN(Cc3ccccc3)C(=O)C2=O)CC1	/	/	/	.	.	.
Cn1cccc1/C=N\NC(=O)c1cncc(Br)c1	.	?	13µM	.	/	.
SMILES	Sfp PPTase inh	Gal4-VP16 FLuc	RORg inh	PINK1 expr mod	ClpP mod	Epigenetic derep
CCc1ccc(C2=NNC(=Nc3cccc(S(=O)(=O)N(C)C)c3)SC2)cc1	71µM	.	?	?	.	.
O=C(Cc1ccc[nH]c1=O)c1ccc(F)cc1	/	/	/	/	.	/
O=C(O)Cn1cc(C(=S)N2CCOCC2)c2ccccc21	50µM	.	.	.	.	.
COCCNc1nc(-c2cc(C)n(CCc3ccc(OC)cc3)c2C)cs1	40µM	.	.	?	.	.
O=C(Nc1nc2ccccc2[nH]1)C1CC1	.	?	?	.	.	.
Cc1ccc(CNc2nc(CN3CCNC(=O)C3)nc3ccccc23)o1	/	/	/	.	/	/
CC1CCc2nc3ncn(CC(=O)Nc4cccc(C#N)c4)c(=O)c3cc2C1 (stereo unspecified)	/	/	/	.	.	.
CCCCCCC#Cc1cncc(C(=O)NNC(=O)Nc2cc(Cl)cc(Cl)c2)c1	.	.	.	.	/	.
Cc1ccc(S(=O)(=O)Nc2nc(C)c(C(=O)NNS(=O)(=O)c3ccccc3)s2)cc1	.	.	.	.	/	.
CC(C)(C)OC(=O)N1CCN(C(=O)c2[nH]cnc2C(=O)N[C@@H](Cc2ccccc2)C(=O)OCc2ccccc2)CC1	.	?	11.2µM	.	.	/
O=C(NCc1ccco1)C1CCN(C(=O)N2CCOc3ccc(Cl)cc32)CC1	/	/	/	.	.	.
CN(C)c1ccc2ccc3cccc4ccc1c2c34	/	/	/	/	.	/
COc1cccc(-c2nccc(NCc3cccs3)n2)c1	79.4µM	.	.	.	/	/
Cc1cc(C)c(NC(=O)C(=O)NCC(c2cccnc2)N2CCN(Cc3ccccc3)CC2)c(C)c1 (stereo unspecified)	/	/	/	.	.	.
COc1ccc(-c2cc(-c3n[nH]c(=S)n3-c3cccc4ccccc34)[nH]n2)cc1	.	.[10 µM]	?	.	/	.
CC(C)CCNC(=O)C12CN(Cc3ccccc3)CC1C(c1ccc([N+](=O)[O-])cc1)=NO2 (stereo unspecified)	14µM	.	?	.	.	.
Clc1cccc[n+]1CCCCCC[n+]1ccccc1Cl	/	/	/	/	.	/
Cc1cccc(Nc2ncc(NC(=O)c3cccc(F)c3)c(Nc3cccc(C)c3)n2)c1	/	/	/	.	.	.
CC(c1ccc(F)cc1)n1c(-c2ccc3ccccc3n2)n[nH]c1=S (stereo unspecified)	?	3.55µM	0.891µM	/	.	.
Cc1ccc(-n2ncc3c(NCc4ccccn4)ncnc32)c(C)c1	45µM	.	.	.	.	.
CNC(=O)c1ccc(-c2sc3nc(N4CCOCC4)c4c(c3c2N)CCCC4)o1	.	.	.	.	?	.
CN(C)C(=S)NC(=O)C12CC3(C)CC(C)(CC(C)(C3)C1)C2	.	.	2.5µM	.	/	.
Cc1cc(Nc2sc(C(=O)c3ccc(F)cc3)c(N)c2C(=O)Nc2ccc(F)cc2)ccc1Cl	/	/	/	?	.	.
CC(C)NCC(=O)NC12CC3CC(CC(C3)C1)C2	.	.	.	.	16µM	.
Cc1cc(C(=O)Nc2ccccc2-c2nc(CNC(=O)c3cc4ccccc4cn3)c(C)o2)c(C)o1	/	/	/	.	/	/
SMILES	Sfp PPTase inh	Gal4-VP16 FLuc	RORg inh	PINK1 expr mod	ClpP mod	Epigenetic derep
CC(C)CN1C(=O)c2ccc(NC(=O)c3cccs3)cc2C1=O	.	.	?	.	28µM	.
Cc1cc(C(=O)OCC(=O)NCc2cccs2)c2ccccc2n1	.	.	.	.	/	.
CCOC(=O)NCc1ccc2c(c1)cc(C)n2C	.	.	.	.	.	.
CCCC[C@@H](CN[C@H](C)CNC)NCC1CCC(C(C)(C)C)CC1 (stereo partly specified)	.	.	11µM	.	.	/
Cc1c(C(=O)Nc2nc3ccccc3[nH]2)oc2ccccc12	?	5µM	0.89µM	.	.	.
CCN(c1ccccc1)S(=O)(=O)c1ccc(Cl)c(NC(=O)COC(=O)c2cc(O)c3ccccc3c2O)c1	45µM	13µM	10µM	/	/	.
CCc1ccc(CNC(=O)c2ccc3c(c2)c(C)c(C)n3Cc2ccccc2)cc1	/	/	/	.	25µM	.

Assay outcomes from PubChem.
